The panel holds about 83,000 compounds, 20% with a hit somewhere; the sample as a whole holds those more often.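 96-well plates, one dose, 48 hours. Percent growth reported; active if below 10.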 Unmarked numbers belong to inactive results. Calls of active or inactive are those of the source.
These compounds were tested on SR leukemia (assay: NCI-60 one-dose screen, 48 h (100 = growth as untreated, 0 = no growth, -100 = all killed)). Settings: 10 µM unless noted.

| SMILES | growth |
| --- | --- |
| O=C(NCCCCCCNC(=O)c1c2c(nc3ccccc13)-c1cccnc1SC2)c1c2c(nc3ccccc13)-c1cccnc1SC2 | 89.7% |
| COc1cc(/C=N/n2cnc3oc(-c4ccccc4)cc3c2=N)cc(CN2CCCC2)c1O | 27.4% |
| C#C[C@]1(O)CC[C@H]2[C@@H]3CC=C4c5sc(Nc6cccc(Cl)n6)nc5CC[C@]4(C)[C@H]3CC[C@@]21C | 2.56% (active) |

Each compound was assayed on RPMI-8226 leukemia in the same assay as above. Settings: 10 µM unless noted.

| SMILES | growth |
| --- | --- |
| C#C[C@]1(O)CC[C@H]2[C@@H]3CC=C4c5sc(Nc6cccc(C)n6)nc5CC[C@]4(C)[C@H]3CC[C@@]21C | -33.2% (active) |
| Clc1ccc(-c2csc(N/N=C/c3nc4ccccc4n3C3CC3)n2)cc1 | 100% |
| O=C(NNc1nc2cc(F)c(F)cc2n2cccc12)c1ccncn1 | 16.9% |
| CCn1c2ccc(/C=N/NS(=O)(=O)CCN(C)C)cc2c2cc(/C=N/NS(=O)(=O)CCN(C)C)ccc21 | 99.8% |
| COc1ccc(-c2nnc(/N=C3/C(=O)Nc4ccc(Br)cc43)o2)cc1 | 96.2% |
| O=C(CCCCCCN1CC(=O)N2[C@@H](c3ccc(Cl)c(F)c3)c3[nH]c4ccccc4c3C[C@H]2C1=O)NO | 59.1% |
| O=C(N/N=C\c1ccc(Cl)cc1)c1ccc2nc(-c3ccc(Br)cc3)[nH]c2c1 | -8.35% (active) |
| O=C1CSC(=O)N1Cc1cc2ccccc2nc1Cl | 98.8% |
| CCCCSc1nnc(-c2ccc(-c3ccc(Cl)cc3)nc2C)o1 | 103% |
| COc1ccc(/C=N\NC(=O)c2ccc3nc(-c4ccc(Br)cc4)[nH]c3c2)cc1 | 42.1% |
